Assay: qHTS profiling of inhibitors of Plasmodium falciparum (DD2) proliferation (acoustic dispense)
Details: P. falciparum Dd2 in erythrocytes, SYBR Green DNA, 72 h; at 49.8 µM (top of the series) unless noted
Text: Plasmodium falciparum is a virulent malarial parasite that kills 1-2 million people worldwide each year. Transmitted by mosquitoes, the sporozoite form of the parasite enters the blood stream to infect hepatocytes, where they become merozoites that infect red blood cells (erythrocytes). Within erythrocytes, merozoites begin a […] cycle of growth and division, after which the parasite is released to infect new red blood cells. Gametocytes, which form within erythrocytes as well, circulate in the bloodstream and are ingested by the mosquito, thereby completing the life cycle. To profile malarial isolates for differential chemical responses and to identify inhibitors of malarial growth, an assay that measures P. falciparum growth and replication within erythrocytes was employed. This assay uses a DNA binding fluorescent dye (SYBR Green) to detect parasite DNA following cell lysis. Because mature erythrocytes lack DNA, only Plasmodium-derived DNA is detected.
The SYBR Green viability assay was adapted from a method described previously (Plouffe et al., 2008). For screening 3 ul culture medium was dispensed into 1536 well black clear bottom plates (Aurora Biotechnologies) using a Multidrop Combi (Thermo Fisher Scientific Inc.), 23 nL of compounds in DMSO were added by an acoustic dispenser (EDC Biosystems), and 5 ul of erythrocytes infected with P. falciparum (0.3% parasitemia, 2.5% hematocrit final concentration) were added. The plates were incubated at 37 C in a humidified incubator in 5% CO2 for 72 h, and 2 ul lysis buffer (20 mM Tris HCl, 10 mM EDTA, 0.16% saponin, 1.6% triton X, 10X SYBR Green I supplied as 10,000X […] by Invitrogen) was added to each well. The plates were mixed for 25 sec with gentle shaking and incubated overnight at room temperature in the dark. The following morning, fluorescence intensity at 485(14) nm excitation and 535(25) nm emission wavelengths was measured on an EnVision (Perkin Elmer) plate reader. Plate reads were normalized relative to the control inhibitor (0.29 uM artemisinin) and vehicle (DMSO) wells present on each plate and then corrected by an algorithm using vehicle-only control plates at the beginning and end of the compound plate stack.

With Cc1[nH]c2ccccc2c1CCNCc1ccc(C=CC(=O)NO)cc1 as the compound, how does the parasite growth, lower = inhibition read?
Its parasite growth, lower = inhibition is -0.777%.

With C=CCNc1c(O)cc2c(O)c1C[C@@H](C)C[C@H](OC)[C@@H](O)[C@@H](C)C=C(C)[C@H](OC(N)=O)[C@@H](OC)C=CC=C(C)C(=O)N2 as the compound, how does the parasite growth, lower = inhibition read?
Its parasite growth, lower = inhibition is -0.701%.

Which parasite growth, lower = inhibition does the source give for CN(Cc1cnc2nc(N)nc(N)c2n1)c1ccc(C(=O)N[C@@H](CCC(=O)O)C(=O)O)cc1 here?
Its parasite growth, lower = inhibition is -0.378%.

For C[C@H]1[C@@H](OC(=O)CCC(=O)O)O[C@@H]2O[C@@]3(C)CC[C@@H]4[C@H](C)CC[C@@H]1[C@@]24OO3, which parasite growth, lower = inhibition is on record?
The parasite growth, lower = inhibition was -0.775%.

For C[C@@H](Oc1ccc2[nH]nc(C=Cc3cnn(CCO)c3)c2c1)c1c(Cl)cncc1Cl, which parasite growth, lower = inhibition is on record?
Its parasite growth, lower = inhibition is 1.14%.

For O=C1C(=O)c2ccccc2C(O)=C1C1CCC(c2ccc(Cl)cc2)CC1 (stereo not given), which parasite growth, lower = inhibition is on record?
The parasite growth, lower = inhibition was 3.04%.

With C=CCn1c(=O)c2cnc(Nc3ccc(N4CCN(C)CC4)cc3)nc2n1-c1cccc(C(C)(C)O)n1 as the compound, how does the parasite growth, lower = inhibition read?
Its parasite growth, lower = inhibition is -0.0983%.

For CCc1nc(N)nc(N)c1-c1ccc(Cl)cc1, which parasite growth, lower = inhibition is on record?
Its parasite growth, lower = inhibition is 79.6%.

For CCC(=O)N1CCN(c2ccc(-n3c(=O)ccc4cnc5ccc(-c6cnc7ccccc7c6)cc5c43)cc2C(F)(F)F)CC1, which parasite growth, lower = inhibition is on record?
Its parasite growth, lower = inhibition is 3.68%.

Which parasite growth, lower = inhibition does the source give for O=C1NC(=O)C(=Cc2ccc3nccc(-c4ccncc4)c3c2)S1 here?
The parasite growth, lower = inhibition was 0.455%.

With COc1ncnc(NS(=O)(=O)c2ccc(N)cc2)c1OC as the compound, how does the parasite growth, lower = inhibition read?
Its parasite growth, lower = inhibition is 114%.

For CO[C@H]1C=CC=C(C)C(=O)NC2=CC(=O)C(NCCN(C)C)=C(C[C@@H](C)C[C@H](OC)[C@@H](O)[C@@H](C)C=C(C)[C@@H]1OC(N)=O)C2=O, which parasite growth, lower = inhibition is on record?
The parasite growth, lower = inhibition was -1.01%.

For CCC[C@H](Nc1nc(-c2ccc(NC(=O)NCC)c(OC)c2)ncc1C)c1cccnc1, which parasite growth, lower = inhibition is on record?
The parasite growth, lower = inhibition was 1.45%.

With O[C@H](c1cc(C(F)(F)F)nc2c(C(F)(F)F)cccc12)[C@H]1CCCCN1 as the compound, how does the parasite growth, lower = inhibition read?
Its parasite growth, lower = inhibition is 0.891% [at 23.2 µM].

With FC(F)c1nc2ccccc2n1-c1nc(N2CCOCC2)nc(N2CCOCC2)n1 as the compound, how does the parasite growth, lower = inhibition read?
Its parasite growth, lower = inhibition is 0.937%.

For COc1cc2c(Oc3ccc(NC(=O)C4(C(=O)Nc5ccc(F)cc5)CC4)cc3F)ccnc2cc1OCCCN1CCOCC1, which parasite growth, lower = inhibition is on record?
Its parasite growth, lower = inhibition is 0.0003%.

With CC[C@]1(O)C[C@H]2CN(CCC3=c4ccccc4=N[C]3[C@@](C(=O)OC)(c3cc4c(cc3OC)N(C)[C@H]3[C@@](O)(C(N)=O)[C@H](O)[C@]5(CC)C=CCN6CC[C@]43[C@@H]65)C2)C1 as the compound, how does the parasite growth, lower = inhibition read?
The parasite growth, lower = inhibition was 3.44%.

With CCNC(=O)c1noc(-c2cc(C(C)C)c(O)cc2O)c1-c1ccc(CN2CCOCC2)cc1 as the compound, how does the parasite growth, lower = inhibition read?
Its parasite growth, lower = inhibition is 112%.

For CCCCN(CCCC)CCC(O)c1cc2c(Cl)cc(Cl)cc2c2cc(C(F)(F)F)ccc12 (stereo not given), which parasite growth, lower = inhibition is on record?
Its parasite growth, lower = inhibition is -0.281% [at 23.2 µM].

For COc1cc(NC(C)CCCN)c2ncccc2c1 (stereo not given), which parasite growth, lower = inhibition is on record?
The parasite growth, lower = inhibition was -0.0889%.

With Cn1c(=O)c(-c2c(Cl)cccc2Cl)cc2cnc(Nc3cccc(C(=O)O)c3)nc21 as the compound, how does the parasite growth, lower = inhibition read?
The parasite growth, lower = inhibition was -0.0499%.

With CCOC(=O)[C@H](CCc1ccccc1)N[C@H]1CS[C@H](c2cccs2)CN(CC(=O)O)C1=O as the compound, how does the parasite growth, lower = inhibition read?
Its parasite growth, lower = inhibition is 61.3%.

For CN(C(=O)OC(C)(C)C)[C@@H](Cc1ccc(O[S+](=O)([O-])c2cccc3cnccc23)cc1)C(=O)N1CCN(C(=O)OCc2ccccc2)CC1, which parasite growth, lower = inhibition is on record?
The parasite growth, lower = inhibition was -0.325%.

With CCN(CC)CCCC(C)Nc1ccnc2cc(Cl)ccc12 (stereo not given) as the compound, how does the parasite growth, lower = inhibition read?
The parasite growth, lower = inhibition was -0.356%.

Which parasite growth, lower = inhibition does the source give for CS[C@H]1SC[C@@H]2C(=O)N(C)[C@H](C(C)C)C(=O)OC[C@H](NC(=O)c3cnc4ccccc4n3)C(=O)N[C@H](C)C(=O)N(C)[C@@H]1C(=O)N(C)[C@H](C(C)C)C(=O)OC[C@H](NC(=O)c1cnc3ccccc3n1)C(=O)N[C@H](C)C(=O)N2C here?
The parasite growth, lower = inhibition was 0.25%.

Which parasite growth, lower = inhibition does the source give for COC(=O)[C@]12CCC(C)(C)C[C@@H]1[C@@H]1C(=O)C=C3[C@@]4(C)C=C(C#N)C(=O)C(C)(C)[C@@H]4CC[C@@]3(C)[C@]1(C)CC2 here?
Its parasite growth, lower = inhibition is 23.1%.

With CN(C)c1ccc(C(=C2C=CC(=[N+](C)C)C=C2)c2ccc(N(C)C)cc2)cc1 as the compound, how does the parasite growth, lower = inhibition read?
Its parasite growth, lower = inhibition is 96.3%.

Which parasite growth, lower = inhibition does the source give for CCN(CC)Cc1cc(Nc2ccnc3cc(Cl)ccc23)ccc1O here?
The parasite growth, lower = inhibition was 0.736% [at 23.2 µM].

With CC(C)[C@H](C(=O)Nc1ccc(C(=O)NO)cc1)c1ccccc1 as the compound, how does the parasite growth, lower = inhibition read?
The parasite growth, lower = inhibition was 0.408%.

Which parasite growth, lower = inhibition does the source give for COc1ccc2nc3cc(Cl)ccc3c(Nc3cc(CN4CCCC4)c(O)c(CN4CCCC4)c3)c2n1 here?
Its parasite growth, lower = inhibition is 0.653%.

With C[C@H](Cn1cnc2c(N)ncnc21)OCP(=O)(O)O as the compound, how does the parasite growth, lower = inhibition read?
Its parasite growth, lower = inhibition is 98%.

With CS(=O)(=O)CCNCc1ccc(-c2ccc3ncnc(Nc4ccc(OCc5cccc(F)c5)c(Cl)c4)c3c2)o1 as the compound, how does the parasite growth, lower = inhibition read?
The parasite growth, lower = inhibition was 5.58%.

For CO[C@H]1C=CO[C@@]2(C)Oc3c(C)c(O)c4c(O)c(c(C=NN5CCN(C)CC5)c(O)c4c3C2=O)NC(=O)C(C)=CC=C[C@H](C)[C@H](O)[C@@H](C)[C@@H](O)[C@@H](C)[C@H](OC(C)=O)[C@H]1C, which parasite growth, lower = inhibition is on record?
The parasite growth, lower = inhibition was -0.189% [at 16.5 µM].

Which parasite growth, lower = inhibition does the source give for CN[C@@H]1C[C@H]2O[C@@](C)([C@H]1OC)n1c3ccccc3c3c4c(c5c6ccccc6n2c5c31)C(=O)N[C@H]4O here?
The parasite growth, lower = inhibition was 0.898%.

For CCCCN(CCCC)CC(O)c1cc(Cl)cc2c1-c1ccc(Cl)cc1C2=Cc1ccc(Cl)cc1 (stereo not given), which parasite growth, lower = inhibition is on record?
Its parasite growth, lower = inhibition is -0.158%.

For CCN[C@H]1C[C@H](C)S(=O)(=O)c2sc(S(N)(=O)=O)cc21, which parasite growth, lower = inhibition is on record?
Its parasite growth, lower = inhibition is 0.306%.

Which parasite growth, lower = inhibition does the source give for C=C[C@@H]1CN2CC[C@@H]1C[C@H]2[C@H](O)c1ccnc2ccc(OC)cc12 here?
Its parasite growth, lower = inhibition is 0.438%.

Which parasite growth, lower = inhibition does the source give for Cc1nc2c(C#N)cccc2n1-c1ccc(C(=O)NC2CC2)s1 here?
The parasite growth, lower = inhibition was 2.19%.

Which parasite growth, lower = inhibition does the source give for CCS(=O)(=O)Nc1ccc2[nH]c(O)c(C(=Nc3ccc(CN4CCCCC4)cc3)c3ccccc3)c2c1 here?
Its parasite growth, lower = inhibition is -0.594%.

For COc1ccc(-c2nc(N3CCOCC3)c3sc(CN(C)c4ncc(C(=O)NO)cn4)cc3n2)cn1, which parasite growth, lower = inhibition is on record?
The parasite growth, lower = inhibition was 0.651%.

From PubChem BioAssay AID743365 (National Center for Advancing Translational Sciences (NCATS), 2014)
